Reference: PubChem BioAssay (NCATS)
Records with an inconclusive call do not appear. The source made the active and inactive calls. Calls follow the shape of the dose curve; as a rule, active = well fitted inhibition curve with a large enough effect; inconclusive = small, poorly fitted or top-dose-only effect; inactive = flat fitted curve, though single readings scatter.

system: CP192; test: qHTS profiling for inhibitors of Plasmodium falciparum proliferation (AID 504749);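 also: 0% = DMSO vehicle and full inhibition = artemisinin control; nearly all actives have a fitted effect of over 60% in size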; conditions: P. falciparum in erythrocytes, SYBR Green DNA, 72 h; series mostly up to 28.7 µM; activity, negative = inhibition: at the top concentration
Method in brief: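 SYBR Green fluorescence (ex 485 nm, em 535 nm) reports parasite DNA after 72 h compound exposure of infected red cells at 0.3% parasitemia, 2.5% hematocrit; signal normalized to 0.29 uM artemisinin and vehicle wells.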

Row | Compound | activity, negative = inhibition | Potency
1 | [O-][n+]1cccc(CO)c1 | -0.834% (inactive) | –
2 | Cc1cccc(C)c1NC(=O)CN(CC(=O)O)CC(=O)O | 6.93% (inactive) | –
3 | O=C(O)[C@@H]1CSCN1 | -5.62% (inactive) | –
4 | COc1cc2[nH]c(=O)[nH]c(=O)c2cc1OC | 0.879% [at 12.8 µM] (inactive) | –
5 | N[C@@H](CSCCCO)C(=O)O | -6.77% (inactive) | –
6 | O=c1[nH]c(=O)c2[nH]c(=O)[nH]c2[nH]1 | 3.54% (inactive) | –
7 | CCCCCCCCCCCCCCCCCCOCC(O)CO (centres undefined) | -4.77% (inactive) | –
8 | O=C(O)c1ccccc1-c1ccc(C(F)(F)F)cc1 | -1.52% (inactive) | –
9 | C[C@](N)(Cc1ccc(O)cc1)C(=O)O | -7.83% (inactive) | –
10 | O=C1OC(OC(=O)c2cccnc2Nc2cccc(C(F)(F)F)c2)c2ccccc21 (centres undefined) | 6.21% (inactive) | –
11 | Nc1ccc(S(=O)(=O)Nc2ccccc2)cc1 | -0.0026% (inactive) | –
12 | NC(=O)NNc1ccccc1 | – | inactive
13 | CC1(C)[C@@H]2CC[C@@]1(C)C(=O)C2 | -7.65% (inactive) | –
14 | CCC(=O)Nc1ccc(O)cc1 | -2.89% (inactive) | –
15 | CC1(C)CO[C@@H](CC(=O)O)CN1 | -1.23% (inactive) | –
16 | CCCCc1ncc(/C=C(\Cc2cccs2)C(=O)O)n1Cc1ccc(C(=O)O)cc1 | -10.5% (inactive) | –
17 | NCCNCCNCCNCCN | 1.31% (inactive) | –
18 | CCN(CC)CCSC(=O)C(c1ccccc1)c1ccccc1 | – | inactive
19 | C=Cc1c(C)c2cc3[nH]c(cc4nc(cc5nc(cc1[nH]2)C(C)=C5CCC(=O)O)C(CCC(=O)O)=C4C)c(C)c3C=C | 1.22% (inactive) | –
20 | NCC(=O)CCC(=O)O | -3.66% (inactive) | –
21 | COc1cc(C(=O)N2CCOCC2)cc(OC)c1OC | – | inactive
22 | Cc1cccc(Nc2cc(Cl)nc(SCC(=O)O)n2)c1C | -7.01% (inactive) | –
23 | O=C(O)COc1nn(Cc2ccccc2)c2ccccc12 | 1.9% (inactive) | –
24 | CC(=O)NC(Cc1ccccc1)C(=O)O (centres undefined) | 3.7% (inactive) | –
